# Experimental data reported in PubChem BioAssay AID430 (Sanford-Burnham Center for Chemical Genomics, 2006).
# The campaign covered roughly 63,000 compounds. About 1,100 (1.7%) were called active. No stated cut-off is given here; in the data, active means cytotoxicity above about 50%; inactive means the rest. For the sample, actives were picked, then their nearest neighbours and some compounds at random. Potency and affinity values are given separately.
# Assay: cytotoxicity in HPDE-C7 cells, cell-based, fluorescence, HTS (AID 430);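 further: cells exposed to compound for 48 hours before viability readout; 0% = vehicle and 100% = reference cytotoxic drug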
# Conditions: HPDE-C7 pancreatic duct cells viability, at 10 µM, active compounds read high
row,Structure (SMILES),cytotoxicity
1,O=C1CC(c2ccc3c(c2)OCO3)c2cc3c(cc2N1)OCO3 (centres undefined),-5.6% (inactive)
2,O=C(CCCC(=O)N(CC(=O)NC1CCCC1)C1CCCC1)Nc1ccccn1,-20.8% (inactive)
3,COc1ccccc1-n1cnc2cc(NCc3ccco3)ccc21,63.6% (active)
4,C=C(C)COc1ccc(-c2nc(N)ncc2Oc2ccccc2OCC)c(O)c1,7.3% (inactive)
5,Cc1cc(NC(=O)CCCS(=O)(=O)c2nc(-c3cccs3)cc(C(F)(F)F)n2)no1,3.6% (inactive)
6,Cc1cc(C)c2nc(C(F)(F)F)nc(N3CCN(C(=O)c4ccco4)CC3)c2c1,3.3% (inactive)
7,O=C(Nc1c(C(=O)N2CCCCC2)cnn1-c1ccccc1)c1ccco1,-10.4% (inactive)
8,C=CCNc1nc(-c2sc(NC(C)=O)nc2C)cs1,11.6% (inactive)
9,O=S(=O)(N1CCCCC1)N1CCN(S(=O)(=O)N2CCCCC2)CC1,0.2% (inactive)
10,Cc1cc(=O)n2c3c(sc2n1)C(=O)N(Cc1ccccc1)C3=O,3.8% (inactive)
11,COc1ccc(C(C)=O)cc1COC(=O)c1c(C)noc1C,7.1% (inactive)
12,CCOc1ccc(-c2nnn(CC(=O)Nc3ccccc3OC)n2)cc1OCC,-3.5% (inactive)
13,CCOC(=O)C(C)Oc1cccc2c(=O)n(CC(=O)Nc3ccc4c(c3)OCCO4)ccc12 (centres undefined),9.2% (inactive)
14,CCOC(=O)c1[nH]c2c(c1C)C(=O)CC(c1ccco1)C2 (centres undefined),70.2% (active)
15,CCOc1cc(C#N)c(NC(=O)c2ccnn2C)cc1OCC,23.5% (inactive)
16,COC(=O)c1ccccc1NC(=O)c1cc2sccc2n1C,3.3% (inactive)
17,COc1ccc2noc3c2c1C(=O)c1ccccc1-3,45.8% (inactive)
18,COCC(C)NC(=O)c1cc(-c2cccc(OC)c2)on1 (centres undefined),-3.6% (inactive)
19,CC1CCCCN1S(=O)(=O)c1ccc(NC(=O)c2cccc(-n3cnnn3)c2)cc1 (centres undefined),30% (inactive)
20,CC(=O)c1cc2c(cc1NC(=O)c1cnc(C)cn1)OCO2,13.3% (inactive)
21,COc1ccccc1-c1nc(-c2ccncc2)no1,2.1% (inactive)
22,CCOC(=O)N1CCN(S(=O)(=O)c2ccc(C(=O)Nc3nc4ccc(F)cc4s3)cc2)CC1,-8% (inactive)
23,COc1ccc(NC(=O)c2cnc3ccccn3c2=O)c(OC)c1,1% (inactive)
24,CC(C)CCn1c(SCC(=O)OCn2nnc3ccccc3c2=O)nc2ccccc2c1=O,-1.3% (inactive)
25,O=c1oc(-c2cc3ccccc3o2)nc2sc3c(c12)CCCC3,51.3% (active)

row,Structure (SMILES),cytotoxicity
1,CCCCNS(=O)(=O)c1ccc2nc(SCC(=O)Nc3sccc3C#N)[nH]c2c1,88.6% (active)
2,O=C(CCC1CCCCC1)N1CCN(Cc2ccc3c(c2)OCO3)CC1,-7.9% (inactive)
3,COc1ccc(/C=N/n2cc(-c3ccccc3)nc2N)cc1,65.5% (active)
4,COc1ccccc1-c1nn2c(-c3ccccc3Cl)nnc2s1,-14.1% (inactive)
5,COc1ccc(C2C3=C(Nc4ncnn42)c2ccccc2CCC3)cc1 (centres undefined),-20.3% (inactive)
6,CCN(C)c1ccc(/C=N\n2nnnc2N)cc1,51.3% (active)
7,N#CC1=C(N)C(C#N)(C#N)[C@H](c2ccoc2)[C@H]2CN(Cc3ccccc3)CC=C12,72% (active)
8,O=C(O)c1ccc(N2CCCCC2)cc1,-6.8% (inactive)
9,Cc1nc2ccc(C(=O)c3ccccc3)cc2[nH]1,-13.6% (inactive)
10,Cc1nnc2sc(-c3csc4c3CCCC4)nn12,-4.3% (inactive)
11,O=C(CSc1nnc(-c2ccco2)c(-c2ccco2)n1)Nc1ccccc1,9.9% (inactive)
12,CCOC(=O)C(C)Oc1cccc2c(=O)n(CC(=O)NCc3ccc4c(c3)OCO4)ccc12 (centres undefined),53% (active)
13,N#CC1=C(N)n2c(s/c(=C\c3ccco3)c2=O)=C(C#N)C1c1ccco1 (centres undefined),12.3% (inactive)
14,c1ccc2c(SCc3cn4cccnc4n3)ncnc2c1,13.3% (inactive)
15,COc1ccc(OC)c(C(O)c2coc3ccc(O)c(CN4CCOCC4)c23)c1 (centres undefined),1.7% (inactive)
16,COc1ccc(OC)c(Nc2nc(-c3ccc(O)c(O)c3)cs2)c1,67.2% (active)
17,Cc1cc(N2CCN(C(=O)c3ccco3)CC2)n2nc(C)nc2n1,3% (inactive)
18,COc1ccc(CCNS(=O)(=O)c2cccc(S(=O)(=O)N3CCCC3)c2)cc1OC,-3.9% (inactive)
19,C=CCc1cccc(/C=N/c2ncn[nH]2)c1O,4.1% (inactive)
20,Clc1c(CSc2nc3ccccc3o2)nc2sccn12,13.8% (inactive)
21,CCN1C(=O)c2ccccc2S(=O)(=O)c2ccc(C(=O)NCc3cccnc3)cc21,-0.2% (inactive)
22,O=C1c2oc3ccc(Br)cc3c(=O)c2C(c2cccnc2)N1Cc1ccco1 (centres undefined),-14.2% (inactive)
23,Cc1ccc(S(=O)(=O)c2c(N)n(/N=C/c3ccco3)c3nc4ccccc4nc23)cc1,38.7% (inactive)
24,CCOC(=O)c1ccc(-n2c(=O)[nH]c3ccccc3c2=O)cc1,-12.3% (inactive)
25,CC(C)(C#CCN1CCCC1)OCCC#N,-16.7% (inactive)

row,Structure (SMILES),cytotoxicity
1,CCOC(=O)c1ccc(OCC(=O)c2ccc(O)cc2O)cc1,-2.2% (inactive)
2,Cc1c(C)n(CC(O)CN2CCOCC2)c2ccccc12 (centres undefined),-0.4% (inactive)
3,Cc1ccc(S(=O)(=O)Nc2nc3ccccc3nc2NCc2ccco2)cc1C,-2.8% (inactive)
4,COC(=O)c1ccc(C)c(NS(=O)(=O)c2ccc(NC(C)=O)cc2)c1,20.6% (inactive)
5,O=C(Nc1c(F)cc(F)cc1Br)c1cc(-c2ccco2)on1,58.5% (active)
6,CCOC(=O)CSc1nnc2n(Cc3ccccc3)c(=O)c3c4c(sc3n12)CCC4,22.6% (inactive)
7,COc1cc(OC)cc(C(=O)NC2CCN(Cc3nnnn3Cc3cccs3)CC2)c1,-7.1% (inactive)
8,COc1ccccc1S(=O)(=O)Cc1ccc(C(=O)NC(C)c2ccc3c(c2)OCCO3)o1 (centres undefined),-4.2% (inactive)
9,COc1ccc(OC)c(CC(NC(C)=O)C(=O)NC2CCN(c3nc(C)cc(C)c3C#N)CC2)c1 (centres undefined),-6.9% (inactive)
10,COc1ccc(NC(=O)CSc2nc3ccccc3c(=O)n2-c2ccc3c(c2)OCO3)c(OC)c1,33.6% (inactive)
11,CCN(C(=O)c1coc(=O)c2ccccc12)c1cc(OC)ccc1OC,-6.4% (inactive)
12,CC(=O)Nc1nc(C)nc(-c2ccccc2)c1C(C)=O,-1.8% (inactive)
13,CCOC(=O)Nc1sc(=S)n(C)c1C,-8.2% (inactive)
14,CCc1nnc(NC(=O)CSc2nc(C)c3c(c2C#N)CCCC3)s1,76.3% (active)
15,COc1ccc(Cc2nnc(SCC(=O)NCC3CCCO3)o2)cc1 (centres undefined),0.6% (inactive)
16,Cc1ccc(-n2c(=O)cc(N3CC(C)CC(C)C3)[nH]c2=O)cc1 (centres undefined),-15.2% (inactive)
17,O=C(CSc1nc2ccccc2c(=O)n1Cc1ccco1)NCc1ccccc1,58.8% (active)
18,C=CCn1c(SCc2csc(C)n2)nc2scc(-c3ccc(C)o3)c2c1=O,86.5% (active)
19,CCNc1sc(C(=O)c2cccs2)c(N)c1C#N,-12.7% (inactive)
20,O=C(O)c1ccc(S(=O)(=O)c2ccc3c(c2)C(=O)N(CC2CCCO2)C3=O)cc1 (centres undefined),-5.6% (inactive)
21,Cc1ccccc1-n1c(N)cc(=O)[nH]c1=S,-2.2% (inactive)
22,Cc1ccc(-c2noc(-c3cccs3)n2)cc1,0.6% (inactive)
23,O=C1c2ccccc2C(=O)N1CCSc1nncs1,-8.3% (inactive)
24,CC1CCCN(S(=O)(=O)c2ccc(S(=O)(=O)N3CCCN(Cc4ccccc4)C3)cc2)C1 (centres undefined),3.7% (inactive)
25,CCOC(=O)CSC1=NC(=O)CS1,-7% (inactive)

row,Structure (SMILES),cytotoxicity
1,Cc1cc(C)c2[nH]c(=O)c(CN(Cc3ccco3)C(=O)C3CCCO3)cc2c1 (centres undefined),-9.6% (inactive)
2,O=C(NCC(=O)N(c1ccc(F)cc1)C(C(=O)NCC1CCCO1)c1ccccc1)c1ccco1 (centres undefined),-7.1% (inactive)
3,CCN(CC)S(=O)(=O)c1ccc(NC(=O)COc2c(OC)cccc2OC)cc1,-2.7% (inactive)
4,O=C(c1ccc(COc2ccccc2Cl)o1)N1CCN(Cc2ccc3c(c2)OCO3)CC1,87.5% (active)
5,COc1ccc(-c2cn3c(n2)CCC3)cc1,14.1% (inactive)
6,Cc1ccccc1S(=O)(=O)Cc1ccc(C(=O)N2CCN(c3ncccn3)CC2)o1,-19.4% (inactive)
7,Cc1oc(-c2cccc(Cl)c2)nc1CN1CCC(C(=O)N2CCN(c3ccccc3F)CC2)CC1,54.5% (active)
8,COc1cnn(-c2ccccc2)c(=O)c1N(C)C,-1.2% (inactive)
9,CCC(=O)Nc1ccc(F)c(Cl)c1,-11.3% (inactive)
10,Cc1ccc(SC/C(O)=C(\C#N)c2nc3ccccc3s2)cc1,79.2% (active)
11,CCOC(=O)CSC1=C(C#N)C(c2sccc2C)CC(=O)N1 (centres undefined),63.5% (active)
12,C=CCn1c(N)c(C(=O)OC(C)(C)C)c2nc3ccccc3nc21,8.7% (inactive)
13,CCOCCCNC(=O)C(c1ccc(Cl)cc1)N1CCN(C(=O)c2ccco2)CC1 (centres undefined),-11.6% (inactive)
14,CCS(=O)(=O)N1Cc2ccccc2CC1C(=O)Nc1nc2ccccc2[nH]1 (centres undefined),6.5% (inactive)
15,CCc1ccc(C(=O)N2CCN(c3ccc(F)cc3)CC2)s1,-18.1% (inactive)
16,COc1ccc(CNC(=O)C(C#N)c2nc3ccccc3nc2N2CCCC2)cc1 (centres undefined),-15.8% (inactive)
17,CCN1C(=O)c2cccc3c(S(=O)(=O)Nc4nc(C)cs4)ccc1c23,58.9% (active)
18,c1cncc(-c2nc(NCc3ccco3)c3ccccc3n2)c1,5.3% (inactive)
19,O=S(=O)(Nc1cccc(-c2cn3ccsc3n2)c1)c1ccc(F)cc1,33.8% (inactive)
20,COc1cc(C2c3c(n[nH]c3C)C(=O)N2c2ccc(C)cc2)ccc1O (centres undefined),53.1% (active)
21,COc1cc(C2c3c(-c4cc(C)cc(C)c4O)n[nH]c3C(=O)N2CCCO)cc(OC)c1OC (centres undefined),0.6% (inactive)
22,OCCN(CC(O)Cn1ccc2ccccc21)CC(O)Cn1ccc2ccccc21 (centres undefined),-4.1% (inactive)
23,O=C(O)C1CCCCC1C(=O)OCCCCOC(=O)C1CCCCC1C(=O)O (centres undefined),3.9% (inactive)
24,CCN(CC)S(=O)(=O)c1ccc(Nc2cc(C)nc3ncnn23)cc1,-2.7% (inactive)
